Data on two sequences can be found in article PMC7862700, “An all-to-all approach to the identification of sequence-specific readers for epigenetic DNA modifications on cytosine”.

Holding throughout (experiment): DAPPL (digital affinity profiling via proximity ligation, sequencing); 10 mM Tris-HCl pH 7.5, 50 mM NaCl, 1 mM DTT, 4% glycerol, room temperature, 30 min; GST-TFs on glutathione beads, 16-mer random dsDNA library, 0.1% formaldehyde crosslink after washing; high values mean tight binding
Common to all, as to conditions: protein: recombinant; tags: N-terminal GST; dsDNA, one strand shown

For one test, the target named is T1, FLI1 (Homo sapiens, UniProt Q01543 1-452).
T1 sequence: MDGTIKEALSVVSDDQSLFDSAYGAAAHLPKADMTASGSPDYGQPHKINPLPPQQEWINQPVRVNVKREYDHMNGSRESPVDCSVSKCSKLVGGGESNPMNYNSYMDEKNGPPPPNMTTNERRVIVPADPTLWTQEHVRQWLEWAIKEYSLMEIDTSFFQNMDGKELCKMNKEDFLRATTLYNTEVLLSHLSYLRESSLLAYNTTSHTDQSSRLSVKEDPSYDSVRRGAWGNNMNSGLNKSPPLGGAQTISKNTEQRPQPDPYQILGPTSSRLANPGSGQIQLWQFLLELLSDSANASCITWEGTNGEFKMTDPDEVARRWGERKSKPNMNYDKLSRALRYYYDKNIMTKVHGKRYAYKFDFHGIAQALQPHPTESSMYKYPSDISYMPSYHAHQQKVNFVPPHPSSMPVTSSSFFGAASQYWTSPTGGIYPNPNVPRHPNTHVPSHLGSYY
The procedure, abridged:
(§1)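 Binding signal is given per hexamer as its read frequency for a factor divided by its frequency in the tag-only sample. GST-fused human transcription factors were expressed in yeast, captured on glutathione beads, barcoded with DNA and pooled with that sample, then incubated with 200 nmole of a 16-mer random double-stranded DNA library in Tris/NaCl/DTT/glycerol buffer for 30 min at room temperature. The pools were then washed, crosslinked, proximity-ligated, amplified by PCR and sequenced on an Illumina NextSeq500.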

In another test the target is T2, ELK1 (Homo sapiens, UniProt P19419 1-428).
T2 sequence: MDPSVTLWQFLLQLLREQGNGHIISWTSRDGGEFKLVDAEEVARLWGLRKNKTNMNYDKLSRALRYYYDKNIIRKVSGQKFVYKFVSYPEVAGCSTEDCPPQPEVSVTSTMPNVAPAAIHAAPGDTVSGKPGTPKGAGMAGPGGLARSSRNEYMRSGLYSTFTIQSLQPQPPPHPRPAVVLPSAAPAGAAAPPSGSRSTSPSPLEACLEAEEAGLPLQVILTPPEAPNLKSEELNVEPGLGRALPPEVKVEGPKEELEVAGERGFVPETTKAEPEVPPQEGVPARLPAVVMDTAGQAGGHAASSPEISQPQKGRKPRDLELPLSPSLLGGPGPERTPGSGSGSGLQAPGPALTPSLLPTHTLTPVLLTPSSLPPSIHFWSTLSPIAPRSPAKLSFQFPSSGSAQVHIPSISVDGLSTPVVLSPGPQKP
The procedure, abridged:
as §1

For the next test, the target named is T3, GABPA (Homo sapiens, UniProt Q06546 1-454).
T3 sequence: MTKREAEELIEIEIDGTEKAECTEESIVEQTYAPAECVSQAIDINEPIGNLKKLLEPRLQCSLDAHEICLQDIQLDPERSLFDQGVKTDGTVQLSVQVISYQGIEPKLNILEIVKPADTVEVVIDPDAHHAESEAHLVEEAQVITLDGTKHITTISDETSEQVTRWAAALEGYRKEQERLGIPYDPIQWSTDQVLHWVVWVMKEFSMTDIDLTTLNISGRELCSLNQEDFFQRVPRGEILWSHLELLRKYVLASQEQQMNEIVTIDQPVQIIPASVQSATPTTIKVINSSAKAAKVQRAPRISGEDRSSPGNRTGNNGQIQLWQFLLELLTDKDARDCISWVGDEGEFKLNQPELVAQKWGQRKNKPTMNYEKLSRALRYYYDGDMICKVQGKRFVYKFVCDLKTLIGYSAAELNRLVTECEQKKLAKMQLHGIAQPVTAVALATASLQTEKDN
Summed up:
as §1

The target in the next test is T4, ERG (Homo sapiens, UniProt P11308 1-479).
T4 sequence: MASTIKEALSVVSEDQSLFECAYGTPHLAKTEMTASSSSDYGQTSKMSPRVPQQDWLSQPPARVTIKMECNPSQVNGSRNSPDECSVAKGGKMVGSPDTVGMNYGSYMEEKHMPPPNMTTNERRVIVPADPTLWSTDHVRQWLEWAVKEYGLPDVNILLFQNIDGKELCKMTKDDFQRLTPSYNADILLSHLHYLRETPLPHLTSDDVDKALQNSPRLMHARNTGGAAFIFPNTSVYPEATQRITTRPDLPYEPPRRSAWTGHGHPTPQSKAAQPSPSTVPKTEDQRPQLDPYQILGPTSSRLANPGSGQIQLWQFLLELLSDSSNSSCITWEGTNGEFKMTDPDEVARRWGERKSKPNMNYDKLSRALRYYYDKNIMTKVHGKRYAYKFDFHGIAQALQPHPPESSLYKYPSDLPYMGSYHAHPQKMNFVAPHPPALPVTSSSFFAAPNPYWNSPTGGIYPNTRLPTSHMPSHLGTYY
Summed up: as §1

For another test, the target named is ELF1 (Homo sapiens, UniProt P32519 1-619). Summed up:
as §1

Another test concerns the target T5, EHF (Homo sapiens, UniProt Q9NZC4 1-300).
T5 sequence: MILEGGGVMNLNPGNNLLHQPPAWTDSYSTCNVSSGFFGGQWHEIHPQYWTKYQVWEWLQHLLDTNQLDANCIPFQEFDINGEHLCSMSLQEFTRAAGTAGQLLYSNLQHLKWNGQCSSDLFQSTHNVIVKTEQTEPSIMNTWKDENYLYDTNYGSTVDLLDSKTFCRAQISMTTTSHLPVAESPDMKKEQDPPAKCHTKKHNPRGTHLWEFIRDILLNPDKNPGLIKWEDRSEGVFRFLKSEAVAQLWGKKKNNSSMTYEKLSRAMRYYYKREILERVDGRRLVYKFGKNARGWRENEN
Summed up: as §1

The target in the next test is SPI1 (Homo sapiens, UniProt P17947 1-270). The procedure, abridged: as §1
Another test concerns the target SPIB (Homo sapiens, UniProt Q01892 1-262). Summed up:
as §1

The target of the next test is T6, ELK3 (Homo sapiens, UniProt P41970 1-407).
T6 sequence: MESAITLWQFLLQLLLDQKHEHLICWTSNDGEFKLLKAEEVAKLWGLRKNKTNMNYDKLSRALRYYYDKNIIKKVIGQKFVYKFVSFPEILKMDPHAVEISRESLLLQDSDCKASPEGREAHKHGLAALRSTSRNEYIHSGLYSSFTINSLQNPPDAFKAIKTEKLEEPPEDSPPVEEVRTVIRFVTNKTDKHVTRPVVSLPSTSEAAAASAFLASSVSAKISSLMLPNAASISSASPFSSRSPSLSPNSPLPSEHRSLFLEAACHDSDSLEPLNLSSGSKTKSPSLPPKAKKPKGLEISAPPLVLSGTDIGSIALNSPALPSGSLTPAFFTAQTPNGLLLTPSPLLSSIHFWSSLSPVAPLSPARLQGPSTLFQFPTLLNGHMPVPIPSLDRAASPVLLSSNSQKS
Summed up:
as §1

A further test has as its target T7, FEV (Homo sapiens, UniProt Q99581 1-238).
T7 sequence: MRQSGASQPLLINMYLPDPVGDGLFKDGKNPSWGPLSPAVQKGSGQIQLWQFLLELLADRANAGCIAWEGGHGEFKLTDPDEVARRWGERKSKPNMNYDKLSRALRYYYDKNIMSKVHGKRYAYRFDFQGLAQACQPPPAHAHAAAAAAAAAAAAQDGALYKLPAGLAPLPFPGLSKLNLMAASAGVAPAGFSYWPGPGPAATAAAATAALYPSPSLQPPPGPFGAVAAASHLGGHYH
Summed up:
as §1

The next test addresses ETV5 (Homo sapiens, UniProt P41161 1-510). Summed up: as §1
A further test has as its target T8, SPIC (Homo sapiens, UniProt Q8N5J4 1-248).
T8 sequence: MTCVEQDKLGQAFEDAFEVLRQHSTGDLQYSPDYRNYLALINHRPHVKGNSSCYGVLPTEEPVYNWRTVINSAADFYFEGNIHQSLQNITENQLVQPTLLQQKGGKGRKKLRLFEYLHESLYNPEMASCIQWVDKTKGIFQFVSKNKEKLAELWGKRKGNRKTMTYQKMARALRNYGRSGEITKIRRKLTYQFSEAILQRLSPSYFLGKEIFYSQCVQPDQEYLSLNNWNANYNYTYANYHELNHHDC
The procedure, abridged:
as §1

The target of another test is ELF4 (Homo sapiens, UniProt Q99607 1-663). The procedure, abridged:
as §1

For another test, the target named is T9, ELK4 (Homo sapiens, UniProt P28324-2 1-405).
T9 sequence: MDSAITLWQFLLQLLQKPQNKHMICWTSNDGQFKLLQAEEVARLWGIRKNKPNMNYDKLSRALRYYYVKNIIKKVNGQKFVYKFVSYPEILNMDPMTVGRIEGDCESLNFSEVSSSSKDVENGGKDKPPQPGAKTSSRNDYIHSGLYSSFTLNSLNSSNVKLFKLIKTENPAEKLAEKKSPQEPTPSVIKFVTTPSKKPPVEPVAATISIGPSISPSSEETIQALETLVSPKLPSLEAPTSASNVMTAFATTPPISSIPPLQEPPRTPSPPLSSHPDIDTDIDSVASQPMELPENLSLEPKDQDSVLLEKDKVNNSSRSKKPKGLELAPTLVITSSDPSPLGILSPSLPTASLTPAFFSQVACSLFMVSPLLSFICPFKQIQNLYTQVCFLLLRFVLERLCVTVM
The procedure, abridged: as §1

A further test has as its target T10, ELF3 (Homo sapiens, UniProt P78545 1-371).
T10 sequence: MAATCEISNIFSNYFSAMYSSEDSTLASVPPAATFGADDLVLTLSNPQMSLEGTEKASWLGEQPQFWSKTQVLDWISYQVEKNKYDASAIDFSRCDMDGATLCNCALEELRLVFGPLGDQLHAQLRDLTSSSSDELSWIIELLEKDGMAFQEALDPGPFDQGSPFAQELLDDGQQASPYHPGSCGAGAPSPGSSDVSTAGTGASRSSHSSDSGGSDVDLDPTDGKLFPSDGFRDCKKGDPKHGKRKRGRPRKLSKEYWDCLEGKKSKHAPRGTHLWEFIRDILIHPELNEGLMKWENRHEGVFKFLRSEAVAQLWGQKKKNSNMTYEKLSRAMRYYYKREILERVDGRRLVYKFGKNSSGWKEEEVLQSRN
Summed up: as §1

The target of the next test is ETV1 (Homo sapiens, UniProt P50549 1-477). The procedure, abridged: as §1
Sequence of ETV1 (P50549 whole entry): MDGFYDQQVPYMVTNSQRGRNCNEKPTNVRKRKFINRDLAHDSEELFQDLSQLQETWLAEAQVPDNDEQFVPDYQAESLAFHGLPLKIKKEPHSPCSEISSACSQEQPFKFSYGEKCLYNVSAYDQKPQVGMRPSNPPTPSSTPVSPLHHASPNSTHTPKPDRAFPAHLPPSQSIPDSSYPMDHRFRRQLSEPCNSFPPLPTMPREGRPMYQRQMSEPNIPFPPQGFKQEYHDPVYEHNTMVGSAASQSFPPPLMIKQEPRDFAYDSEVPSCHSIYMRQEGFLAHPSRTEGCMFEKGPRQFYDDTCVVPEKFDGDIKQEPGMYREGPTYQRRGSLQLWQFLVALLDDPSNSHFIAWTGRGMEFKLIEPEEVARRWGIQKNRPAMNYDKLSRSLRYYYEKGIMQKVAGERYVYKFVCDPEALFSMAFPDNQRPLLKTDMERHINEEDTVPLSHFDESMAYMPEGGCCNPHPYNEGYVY
Another test deals with T11, ETV2 (Homo sapiens, UniProt O00321 1-342).
T11 sequence: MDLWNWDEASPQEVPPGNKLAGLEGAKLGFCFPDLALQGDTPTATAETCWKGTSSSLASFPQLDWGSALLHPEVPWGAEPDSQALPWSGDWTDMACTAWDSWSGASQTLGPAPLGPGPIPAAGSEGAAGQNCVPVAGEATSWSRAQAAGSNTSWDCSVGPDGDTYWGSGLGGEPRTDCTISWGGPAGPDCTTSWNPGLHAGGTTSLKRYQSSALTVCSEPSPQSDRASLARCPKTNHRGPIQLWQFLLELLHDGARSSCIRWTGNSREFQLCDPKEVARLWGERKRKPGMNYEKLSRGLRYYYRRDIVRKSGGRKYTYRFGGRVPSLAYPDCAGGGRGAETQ
Summed up: as §1

Sequence of SPIB (Q01892 whole entry): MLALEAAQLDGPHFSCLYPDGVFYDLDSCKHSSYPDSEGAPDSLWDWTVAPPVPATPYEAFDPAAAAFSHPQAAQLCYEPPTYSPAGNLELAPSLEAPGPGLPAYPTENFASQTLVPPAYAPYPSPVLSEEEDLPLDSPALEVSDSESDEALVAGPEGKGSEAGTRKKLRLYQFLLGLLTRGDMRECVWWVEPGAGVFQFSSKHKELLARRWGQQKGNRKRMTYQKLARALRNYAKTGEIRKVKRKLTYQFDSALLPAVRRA
Sequence of ELF4 (Q99607 whole entry): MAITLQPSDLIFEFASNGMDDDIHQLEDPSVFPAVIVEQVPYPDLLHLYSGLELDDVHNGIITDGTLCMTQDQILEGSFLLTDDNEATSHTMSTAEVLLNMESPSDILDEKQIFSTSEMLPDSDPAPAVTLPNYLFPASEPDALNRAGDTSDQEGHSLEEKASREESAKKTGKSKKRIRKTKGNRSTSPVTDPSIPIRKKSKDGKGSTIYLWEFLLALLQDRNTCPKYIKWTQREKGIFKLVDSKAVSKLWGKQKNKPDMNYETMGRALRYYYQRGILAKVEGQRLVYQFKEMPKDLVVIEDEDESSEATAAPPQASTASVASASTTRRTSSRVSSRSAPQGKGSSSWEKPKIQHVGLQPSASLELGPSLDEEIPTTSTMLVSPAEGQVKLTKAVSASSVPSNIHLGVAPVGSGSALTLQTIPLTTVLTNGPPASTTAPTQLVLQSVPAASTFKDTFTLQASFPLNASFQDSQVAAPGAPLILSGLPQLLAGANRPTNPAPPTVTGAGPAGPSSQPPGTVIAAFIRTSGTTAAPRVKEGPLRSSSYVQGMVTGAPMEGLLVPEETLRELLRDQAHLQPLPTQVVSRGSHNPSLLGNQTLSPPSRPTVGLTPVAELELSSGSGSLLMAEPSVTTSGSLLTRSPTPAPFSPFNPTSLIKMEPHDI
Sequence of ETV5 (P41161 whole entry): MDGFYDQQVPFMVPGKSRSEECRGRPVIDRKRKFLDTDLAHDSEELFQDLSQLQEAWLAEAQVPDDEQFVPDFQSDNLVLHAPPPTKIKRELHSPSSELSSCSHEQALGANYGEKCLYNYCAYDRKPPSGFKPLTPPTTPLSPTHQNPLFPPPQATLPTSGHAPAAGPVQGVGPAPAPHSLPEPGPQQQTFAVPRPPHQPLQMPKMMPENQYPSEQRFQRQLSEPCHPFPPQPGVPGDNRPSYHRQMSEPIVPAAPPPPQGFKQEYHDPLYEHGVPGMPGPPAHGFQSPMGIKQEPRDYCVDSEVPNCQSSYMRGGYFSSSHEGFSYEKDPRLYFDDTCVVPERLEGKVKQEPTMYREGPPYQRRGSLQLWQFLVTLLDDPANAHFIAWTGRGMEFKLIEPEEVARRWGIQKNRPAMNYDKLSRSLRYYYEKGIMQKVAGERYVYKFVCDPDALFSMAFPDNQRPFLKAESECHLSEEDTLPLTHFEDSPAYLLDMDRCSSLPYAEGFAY
Sequence of ELF1 (P32519 whole entry): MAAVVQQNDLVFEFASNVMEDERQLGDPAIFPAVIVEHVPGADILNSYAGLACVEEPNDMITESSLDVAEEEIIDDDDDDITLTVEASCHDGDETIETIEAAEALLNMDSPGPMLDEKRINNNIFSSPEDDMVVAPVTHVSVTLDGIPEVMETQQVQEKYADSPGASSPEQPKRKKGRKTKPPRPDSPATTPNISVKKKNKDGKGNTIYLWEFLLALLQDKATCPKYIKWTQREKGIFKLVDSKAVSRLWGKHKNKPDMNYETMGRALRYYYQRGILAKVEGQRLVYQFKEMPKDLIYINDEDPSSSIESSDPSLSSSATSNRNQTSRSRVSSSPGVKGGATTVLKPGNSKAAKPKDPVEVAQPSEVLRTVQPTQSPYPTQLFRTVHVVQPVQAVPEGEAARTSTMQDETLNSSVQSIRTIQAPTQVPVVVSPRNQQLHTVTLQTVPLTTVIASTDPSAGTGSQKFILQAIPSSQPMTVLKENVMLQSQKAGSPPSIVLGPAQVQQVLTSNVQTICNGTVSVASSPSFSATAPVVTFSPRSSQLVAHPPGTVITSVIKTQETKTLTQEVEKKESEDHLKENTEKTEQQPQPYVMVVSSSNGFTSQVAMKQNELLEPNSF

Take GGGCTC: the binding signal is 1.21 fold enrichment (6-mer frequency, TF over GST control) with FLI1; 1.24 fold enrichment (6-mer frequency, TF over GST control) with ELK1; 1.32 fold enrichment (6-mer frequency, TF over GST control) with GABPA; 1.17 fold enrichment (6-mer frequency, TF over GST control) in the test with ERG; 1.2 fold enrichment (6-mer frequency, TF over GST control) with ELF1; 1.03 fold enrichment (6-mer frequency, TF over GST control) with EHF. Moreover, the binding signal is 1.11 fold enrichment (6-mer frequency, TF over GST control) with SPI1; 1.26 fold enrichment (6-mer frequency, TF over GST control) with SPIB; 1.22 fold enrichment (6-mer frequency, TF over GST control) with ELK3; 1.15 fold enrichment (6-mer frequency, TF over GST control) with FEV; 1.18 fold enrichment (6-mer frequency, TF over GST control) in the test with ETV5; 1.19 fold enrichment (6-mer frequency, TF over GST control) with SPIC. Moreover, the binding signal with ELF4 is 1.26 fold enrichment (6-mer frequency, TF over GST control); in the test with ELK4 it was 1.09 fold enrichment (6-mer frequency, TF over GST control); in the test with ELF3 it was 1.19 fold enrichment (6-mer frequency, TF over GST control); in the test with ETV1 it was 1.29 fold enrichment (6-mer frequency, TF over GST control).
In the case of CAACCA, the binding signal in the test with FLI1 is 1.15 fold enrichment (6-mer frequency, TF over GST control); in the test with ELK1, 1.15 fold enrichment (6-mer frequency, TF over GST control); in the test with GABPA, 1.12 fold enrichment (6-mer frequency, TF over GST control); with ERG, 1.03 fold enrichment (6-mer frequency, TF over GST control); with ELF1 it was 1.15 fold enrichment (6-mer frequency, TF over GST control); with EHF it was 1.13 fold enrichment (6-mer frequency, TF over GST control). Also, the binding signal in the test with SPI1 is 1.11 fold enrichment (6-mer frequency, TF over GST control); in the test with SPIB, 1.06 fold enrichment (6-mer frequency, TF over GST control); with ELK3, 1.18 fold enrichment (6-mer frequency, TF over GST control); with FEV, 1.12 fold enrichment (6-mer frequency, TF over GST control); in the test with ETV5 it was 1.13 fold enrichment (6-mer frequency, TF over GST control); in the test with SPIC it was 1.02 fold enrichment (6-mer frequency, TF over GST control). The binding signal in the test with ELF4 was 1.11 fold enrichment (6-mer frequency, TF over GST control); in the test with ELK4 it was 1.07 fold enrichment (6-mer frequency, TF over GST control); in the test with ETV2, 1.09 fold enrichment (6-mer frequency, TF over GST control); with ETV1, 1.09 fold enrichment (6-mer frequency, TF over GST control).
